Test results from PubChem BioAssay (NCI).
Compounds without any hit were thinned out: in the full panel of roughly 83,000, 20% have a hit.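 Method: cells in 96-well plates; compound added at one concentration; 48 h incubation; percent growth measured; values under 10 scored active.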 Calls of active or inactive are those of the source.

Columns and labels:
Test in all cases: NCI-60 one-dose screen, 48 h (100 = growth as untreated, 0 = no growth, -100 = all killed)
Conditions in all cases: 10 µM unless noted
[1] = test system: DU-145 prostate
[2] = test system: K-562 leukemia
[3] = test system: MALME-3M melanoma
[4] = test system: MDA-MB-231 breast
[5] = test system: RXF 393 renal
[6] = test system: SF-268 CNS
[7] = test system: SF-295 CNS
[8] = test system: SF-539 CNS
[9] = test system: M14 melanoma

Measured: growth

c1ccc2c(c1)CCN(NCCN1CCCC1)C2
inactive: [1] 110% | [2] 92.2% | [3] 101% | [4] 87% | [5] 99.9% | [6] 96.6% | [7] 98% | [8] 97.7% | [9] 93%

Clc1ccc2c(NCCNc3nc(N4CCCC4)nc4ccccc34)ccnc2c1
inactive: [6] 16.2%
active: [1] 5.1% | [2] -24.9% | [3] -69.6% | [4] -60.7% | [5] -56.9% | [7] -73.1% | [8] -92.6% | [9] -71.5%

C=CCCCC(=O)CCC(=O)OCC1O[C@@H](O[C@@H]2C(O)[C@@H](OC(C)=O)C(C)O[C@H]2O[C@H](CC=C)CCCCC)C(O)[C@@H](OC(=O)/C(C)=C/C)[C@@H]1OC(=O)/C=C/c1ccccc1 (stereo not given in full)
active: [4] 4.48% | [7] -11.9% | [9] -10.3%
inactive: [1] 33.3% | [2] 34.3% | [3] 17.7% | [6] 29.2% | [8] 14.3%

CN(N)c1nc2sc3c(c2c(=O)[nH]1)CCCC3
inactive: [1] 101% | [2] 109% | [3] 88.7% | [4] 102% | [5] 108% | [6] 95.9% | [7] 93% | [8] 98.7% | [9] 98.7%

CC(C)OP(=O)(CCC(=O)c1c[nH]c2ccccc12)OC(C)C
inactive: [1] 116% | [2] 95.6% | [3] 97.2% | [4] 106% | [5] 114% | [6] 101% | [7] 104% | [8] 97.4% | [9] 98.4%

Clc1ccc2c(NCCCNCc3ccc4c(c3)OCO4)ccnc2c1
active: [2] -10.9% | [3] -69.6% | [8] -86.7% | [9] -72.5%
inactive: [1] 58.1% | [4] 12.9% | [5] 19% | [6] 62% | [7] 59.8%

O=c1[nH]c(N2CCOCC2)nc2scc(-c3ccccc3)c12
inactive: [1] 107% | [2] 101% | [3] 88.8% | [4] 108% | [5] 97.5% | [6] 89.4% | [7] 96.5% | [8] 94.3% | [9] 98.9%

Cc1cc2c(-c3nc4ccccn4c3N)c(O)c(O)cc2c(O)c1-c1c(C)cc2c(-c3nc4ccccn4c3N)c(O)c(O)cc2c1O
inactive: [1] 26% | [2] 14.6% | [4] 13.6% | [5] 25.3% | [6] 20.4% | [8] 14.9% | [9] 25.1%
active: [3] -0.749% | [7] 2.67%

COc1cc(-c2nc(C(=O)Nc3ccc(C)cc3)nn2-c2ccc(F)c(F)c2)cc(OC)c1OC
inactive: [1] 100% | [2] 101% | [3] 89% | [4] 96.1% | [5] 116% | [6] 89.2% | [7] 94% | [8] 107% | [9] 94.6%

Cc1cc(N(CCNc2ccnc3cc(Cl)ccc23)Cc2cccs2)nc(Cl)n1
inactive: [1] 23.9% | [6] 19.3%
active: [2] -50.9% | [3] -29.4% | [4] -35.7% | [5] -63.3% | [7] -44.6% | [8] -92.2% | [9] -67.3%

Cc1cc(N(CCNc2ccnc3cc(Cl)ccc23)Cc2ccc3c(c2)OCO3)nc(N2CCCC2)n1
active: [2] -33.2% | [3] -72.8% | [4] -8.4% | [5] -70.7% | [7] -65.3% | [8] -93.3% | [9] -78.2%
inactive: [1] 29.7% | [6] 22.8%

COc1cc(-c2cc(-c3ccc(Nc4ccnc5cc(Cl)ccc45)cc3)nc(N3CCOCC3)n2)cc(OC)c1OC
active: [1] 4.95% | [2] 7.37% | [3] -22.4% | [4] -15.4% | [5] -8.41% | [7] 6.95% | [9] -22.2%
inactive: [6] 11.2% | [8] 32.9%

[2H]C1([2H])[C@H](C)O[C@H](C)C([2H])([2H])N1c1ccc(NC(=O)c2cccc(-c3ccc(OC(F)(F)F)cc3)c2C)cn1
inactive: [1] 80.1% | [2] 38.2% | [3] 68.2% | [4] 74.9% | [5] 90% | [6] 71.6% | [7] 73.3% | [8] 81.6% | [9] 77%

CC12O[C@H](C[C@@H](OC(=O)CCC(=O)O)[C@H]1O)n1c3ccccc3c3c4c(c5c6ccccc6n2c5c31)C(=O)NC4=O
inactive: [1] 41.8% | [2] 44.5% | [4] 64.3% | [6] 46.4% | [7] 13.1%
active: [3] -21.6% | [5] -3.02% | [8] -8.98% | [9] -6.7%

Clc1ccc(/C=C/c2cc(N3CCOCC3)c3cc(Cl)c(Cl)cc3n2)cc1
inactive: [1] 60.2% | [2] 86.3% | [3] 56% | [4] 59.3% | [5] 81.1% | [6] 58% | [7] 95.9% | [8] 62.3% | [9] 98.5%

Nc1ncnc2c1ccn2-c1cccc(NC(=O)c2ccc(N3CCOCC3)c(C(F)(F)F)c2)c1
inactive: [1] 57.8% | [2] 21% | [3] 65.3% | [4] 46.6% | [5] 19.4% | [6] 55% | [7] 28.6% | [8] 46.9% | [9] 44.5%

COC(=O)[C@]12CC[C@@H](C)[C@H](C)[C@@H]1C1=CC[C@@H]3[C@@]4(C)C[C@@H](OC(=O)/C=C/c5ccccc5)[C@H](O)[C@@](C)(CO)[C@@H]4[C@H](O)C[C@@]3(C)[C@]1(C)CC2
inactive: [6] 17.4% | [9] 16%
active: [1] 9.11% | [2] 1.96% | [3] 3.65% | [4] -72.7% | [7] -16.4% | [8] -49.1%

Cc1ccc(NC(=O)NC(=O)CSc2nc3ccccc3nc2C)cc1
inactive: [1] 85% | [2] 44.8% | [3] 71.1% | [4] 73.1% | [5] 90.4% | [6] 86.5% | [7] 43.7% | [8] 65.5% | [9] 74.9%

Cc1ccc(-c2cc3c(SCC(=O)Nc4cc(C(F)(F)F)ccc4Cl)nccn3n2)cc1
active: [2] -10.4% | [3] -69.5%
inactive: [1] 25.6% | [4] 13.4% | [5] 13.5% | [6] 56.5% | [7] 38.1% | [8] 53.9% | [9] 50.6%

CCN1CCN(c2nc(C)cc(N(CCCNc3ccnc4cc(Cl)ccc34)Cc3ccc4c(c3)OCO4)n2)CC1
inactive: [1] 25%
active: [2] -10.5% | [3] -81.9% | [4] -32.8% | [5] -73.4% | [6] -6.06% | [7] -76.1% | [8] -86.1% | [9] -87.9%

CCN1CCN(c2nc(C)cc(N(CCNc3ccnc4cc(Cl)ccc34)Cc3ccc4c(c3)OCO4)n2)CC1
inactive: [1] 40.2% | [6] 30.7%
active: [2] -54.9% | [3] -82.2% | [4] -0.846% | [5] -54.6% | [7] -62.9% | [8] -90.7% | [9] -80.2%

Cc1cc(N(CCNc2ccnc3cc(Cl)ccc23)Cc2ccc3c(c2)OCO3)nc(N2CCN(C)CC2)n1
active: [2] -59.1% | [3] -71.6% | [4] 4.9% | [5] -45.7% | [7] -66.4% | [8] -80.9% | [9] -79.6%
inactive: [1] 38.2% | [6] 29.3%

CC(C)=CCc1cc2c(cc1O)C1=C(C(=O)C3=C(C1=O)S(=O)(=O)CCN3)C(C=C(C)C)O2 (stereo not given)
active: [1] -97.1% | [2] 0.919% | [3] -96.1% | [4] 1.47% | [5] -76.2% | [6] -0.0427% | [7] -65.9% | [8] -100% | [9] -89.1%

CN1CCN(Cc2ccc(NC(=O)c3[nH]ncc3Nc3ncnc4sc5c(c34)CCCC5)cc2)CC1
active: [1] -86.7% | [2] -60.6% | [3] -75.4% | [4] -57.8% | [5] -92.9% | [6] -44.3% | [7] -87.9% | [8] -100% | [9] -95.2%

COC(=O)CCCNc1c(-c2c(O)c(O)cc3c(O)c(-c4c(C)cc5c(-c6nc7ccccn7c6NCCCC(=O)OC)c(O)c(O)cc5c4O)c(C)cc23)nc2ccccn12
inactive: [1] 29.6% | [2] 11% | [3] 39.9% | [4] 56.1% | [5] 32.9% | [6] 25.3% | [7] 26.4% | [9] 60.3%
active: [8] 2.01%

N#CC(C#N)=NO
inactive: [1] 111% | [2] 108% | [3] 99% | [4] 108% | [5] 105% | [6] 100% | [7] 101% | [8] 99.8% | [9] 110%

Cc1cc(N2CCOCC2)nc(N(CCNc2ccnc3cc(Cl)ccc23)Cc2cccs2)n1
active: [2] 2.63% | [3] -18.4% | [4] -0.994% | [5] -46.5% | [7] -54% | [8] -65.7% | [9] 3%
inactive: [1] 42% | [6] 43.8%

Cc1cc2c(-c3nc4ccccn4c3NC34CC5CC(CC(C5)C3)C4)c(O)c(O)cc2c(O)c1-c1c(C)cc2c(-c3nc4ccccn4c3NC34CC5CC(CC(C5)C3)C4)c(O)c(O)cc2c1O
active: [2] 7.38% | [3] 7.47% | [7] 1.49% | [8] -1.69% | [9] -0.979%
inactive: [1] 19.2% | [4] 21.9% | [5] 12.2% | [6] 17%
